Results filed as inconclusive are left out. Active and inactive are the calls of the source. Calls follow the shape of the dose curve; as a rule, active = well fitted inhibition curve with a large enough effect; inconclusive = small, poorly fitted or top-dose-only effect; inactive = no such curve, though single readings can be large or run the other way.
% is scaled to controls: 0 for no effect and ±100 for the full control effect; potency is read from the fitted curve at half-maximal effect.

The target of this assay is Cytochrome P450 3A7 (Homo sapiens) (UniProt P24462). Put plainly: Cytochrome P450 family 3 subfamily A member 7 (CYP3A7) small molecule antagonists: luciferase biochemical qHTS assay (AID 1963596). Also: nearly all actives have a fitted effect of over 40% in size. The note with it: P450-Glo CYP3A7 enzyme luminescence, 1 h; series mostly up to 57.4 µM; activity change, negative = inhibition: at the top concentration. In outline: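 P450-Glo luminescent assay: CYP3A7 enzyme converts a proluciferin substrate to luciferin, detected by luciferase reagent; light proportional to activity. Compounds in DMSO preincubated 10 min with enzyme-substrate mix at room temperature, then NADPH regeneration added for 1 h.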
Cytochrome P450 3A7 (Homo sapiens), sequence (P24462 whole entry, looked up): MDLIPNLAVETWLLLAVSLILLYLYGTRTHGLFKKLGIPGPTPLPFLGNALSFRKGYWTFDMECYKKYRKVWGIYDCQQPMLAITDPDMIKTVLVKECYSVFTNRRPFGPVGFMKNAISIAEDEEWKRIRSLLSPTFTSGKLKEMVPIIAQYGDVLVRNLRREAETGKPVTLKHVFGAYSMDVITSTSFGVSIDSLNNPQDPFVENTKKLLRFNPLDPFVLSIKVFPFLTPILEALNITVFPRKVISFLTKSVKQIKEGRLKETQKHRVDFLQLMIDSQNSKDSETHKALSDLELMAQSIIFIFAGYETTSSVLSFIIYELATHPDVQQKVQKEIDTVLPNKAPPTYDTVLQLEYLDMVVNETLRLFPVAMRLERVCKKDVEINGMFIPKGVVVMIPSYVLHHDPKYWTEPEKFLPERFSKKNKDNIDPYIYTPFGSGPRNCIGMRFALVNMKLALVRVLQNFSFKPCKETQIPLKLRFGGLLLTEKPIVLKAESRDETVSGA
`CC1(C)OC[C@H](NC(=O)Nc2ccc(Br)cc2Br)[C@H](c2ccccc2)O1`: the “activity change, negative = inhibition” value was 0% (inactive).
Regarding `CC(C)=CCC/C(C)=C/CC/C(C)=C/CC/C=C(\C)CC/C=C(\C)CCC=C(C)C`, the “activity change, negative = inhibition” value was -14.6% (inactive).
On the same count and under the same terms, as for `COC(=O)CCC(=O)CN`, the figure is -1.05% (inactive); as for `O=C(O)[C@@H]1CCCN1`, -2.37% (inactive).
Take `CC(C)C[C@H](NC(=O)CNC(=O)[C@H](Cc1ccc(O)cc1)NC(=O)[C@H](CO)NC(=O)[C@H](Cc1c[nH]c2ccccc12)NC(=O)[C@H](Cc1cnc[nH]1)NC(=O)[C@@H]1CCC(=O)N1)C(=O)N[C@@H](CCCN=C(N)N)C(=O)N1CCC[C@H]1C(=O)NCC(N)=O` (stereo in doubt): the “activity change, negative = inhibition” value is -0.565% (inactive).
For the compound `CN1c2c(nc(N)[nH]c2=O)NCC1CNc1ccc(C(=O)NC(CCC(=O)O)C(=O)O)cc1` (stereo not given), the “activity change, negative = inhibition” value was 1.07% (inactive).
As for `CCCCCCCC(=O)O`, the “activity change, negative = inhibition” value is -6.09% (inactive).
Turning to `CCCCCCOC(=O)c1cccnc1`, the “activity change, negative = inhibition” value was -19% (inactive).
Regarding `CN(C)CCN(Cc1ccccc1)c1ccccn1`, the Potency was 6.92 µM (active).
Regarding `Cc1cc(OCc2nc(-c3ccccc3Cl)cs2)ccc1OCC(=O)O`, the “activity change, negative = inhibition” value was 0% (inactive).
The same measure, in the same setting: for `CCCCCC/C=C\CCCCCCCc1cccc(O)c1C(=O)O` the value was -3.32% (inactive); for `COc1cc2nc(=NC(=O)c3cccnc3)n3c(c2cc1OC)NCC3`, -2.16% (inactive); for `CCCC(CCC)C(N)=O`, -2.19% (inactive).
On the same count and under the same terms, for `O=C(Nc1ccc(Cl)c(Cl)c1)C1CC1` the value was 42.6% (inactive).
Turning to `CC1=CC(O)=NS(=O)(=O)O1`, the “activity change, negative = inhibition” value is -1.54% (inactive).
`c1ccc(-n2cnnn2)cc1`: the “activity change, negative = inhibition” value is 15.9% (inactive).
On to `CCc1cnc(N2CCC(c3nc(COc4ccc(-n5cnnn5)cc4)cs3)CC2)nc1`, for which the “activity change, negative = inhibition” value is 0% (inactive).
Regarding `COc1ccc(C(=O)NC(c2ccccc2Cl)c2cc(Cl)c3cccnc3c2O)cc1` (stereo not given), the “activity change, negative = inhibition” value was 1.52% (inactive).
`CCOc1ccc(NC(=S)N2CCC(C(O)(c3ccccc3)c3ccccc3)CC2)cc1`: the “activity change, negative = inhibition” value is -17.4% (inactive).
With `Cc1cccc(C)c1NC(=O)C(C)N` (stereo not given), the “activity change, negative = inhibition” value was -14.5% (inactive).
Consider `CCOc1ccc(CNC(=O)Cn2c(=O)c3cccn3c3ccc(F)cc32)cc1`, for which the Potency is 0.425 µM (active).
Consider `COc1cc(Cc2cnc(N)nc2N)c(C(C)C)cc1OC`, for which the “activity change, negative = inhibition” value was 12.7% (inactive).
Same read-out and setting: for `N[C@H](CO)C(=O)O` the value was 0% (inactive); for `C=CC1=C(C(=O)O)N2C(=O)[C@@H](NC(=O)/C(=N\O)c3csc(N)n3)[C@H]2SC1` (stereo in doubt), -8.65% (inactive); for `COc1ccccc1NC(=O)Cc1c(C(=O)O)[nH]c2ccc(Cl)cc12`, 16.2% (inactive).
Turning to `C[N+]1(CCCCC[N+]2(C)CCCC2)CCCC1`, the “activity change, negative = inhibition” value is -7.69% (inactive).
With `COc1cc(C(=O)NC(c2ccc(Cl)cc2)c2cc(Cl)c3cccnc3c2O)cc(OC)c1OC` (stereo not given), the “activity change, negative = inhibition” value is 16.9% (inactive).
For the compound `COc1ccc(CNC(=O)c2nc(SCc3ccccc3F)ncc2Cl)cc1`, the “activity change, negative = inhibition” value was 0% (inactive).
For the compound `CCCc1ccc(C(=O)O)cc1`, the “activity change, negative = inhibition” value was -0.15% (inactive).
As for `O=C(OCCO)c1ccccc1O`, the “activity change, negative = inhibition” value was -2.92% (inactive).
On the same count and under the same terms, as for `Cc1ccc(-c2nnc(Nc3ccc(Br)cc3)c3ccccc23)cc1S(=O)(=O)NCc1nc2ccccc2[nH]1`, the figure is 0% (inactive); as for `COCC(=O)N1CCc2cc(-c3csc(NC(=O)c4cc(OC)cc(OC)c4)n3)ccc21`, -13% (inactive); as for `O=C(Nc1cccc(Cl)c1)Nc1ccccc1OCc1cc(=O)n2ccccc2n1`, 0.318% (inactive).
As for `O=C(O)Cc1cn(-c2ccccc2)nc1-c1ccc(Cl)cc1`, the “activity change, negative = inhibition” value is -3.33% (inactive).
For `Cn1nnc(-c2ccc(-c3ccc(N4C[C@H](CO)OC4=O)cc3F)cn2)n1`, the “activity change, negative = inhibition” value is -4.78% (inactive).
As for `Cn1c(=O)cc(N2CCCC(N)C2)n(Cc2cc(F)ccc2C#N)c1=O` (stereo not given), the “activity change, negative = inhibition” value is -28.3% (inactive).
Take `CCCCC(CC)COC(=O)CC(C(=O)OCC(CC)CCCC)S(=O)(=O)O` (stereo not given): the “activity change, negative = inhibition” value is 0% (inactive).
For `FCOC(C(F)(F)F)C(F)(F)F`, the “activity change, negative = inhibition” value is -11.7% (inactive).
On to `COC(=O)C(CN)c1c[nH]c2ccc(OC)cc12` (stereo not given), for which the “activity change, negative = inhibition” value was 20.6% (inactive).
The same measure, in the same setting: for `CCOC(=O)c1ccc(Nc2nc3nonc3nc2Nc2cccc(C)c2C)cc1` the value was 15.4% (inactive).

The values are drawn from PubChem BioAssay (NCATS).
